Assay results as given in PubChem BioAssay (EPA / NIEHS).
Inconclusive results are not listed. The source made the active and inactive calls. How the source made its calls: active means hit-call score of the fitted dose curve at least 0.9, where 1 is the maximum; inconclusive means response in the unintended direction; inactive means score below 0.9.

What was measured:
[1] = biological target: Estrogen receptor (Homo sapiens) (UniProt P03372); experiment: OT_ER_ERaERa_1440: Odyssey Thera (OT) 24-hour HEK293T Protein-Complementation Assay for Estrogen Receptor-alpha/-alpha Homodimer (AID 2283349);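 further: hits raise fluorescence above DMSO for agonists and antagonists alike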
Sequence of Estrogen receptor (Homo sapiens) (P03372 whole entry, looked up, the tested form may be a part): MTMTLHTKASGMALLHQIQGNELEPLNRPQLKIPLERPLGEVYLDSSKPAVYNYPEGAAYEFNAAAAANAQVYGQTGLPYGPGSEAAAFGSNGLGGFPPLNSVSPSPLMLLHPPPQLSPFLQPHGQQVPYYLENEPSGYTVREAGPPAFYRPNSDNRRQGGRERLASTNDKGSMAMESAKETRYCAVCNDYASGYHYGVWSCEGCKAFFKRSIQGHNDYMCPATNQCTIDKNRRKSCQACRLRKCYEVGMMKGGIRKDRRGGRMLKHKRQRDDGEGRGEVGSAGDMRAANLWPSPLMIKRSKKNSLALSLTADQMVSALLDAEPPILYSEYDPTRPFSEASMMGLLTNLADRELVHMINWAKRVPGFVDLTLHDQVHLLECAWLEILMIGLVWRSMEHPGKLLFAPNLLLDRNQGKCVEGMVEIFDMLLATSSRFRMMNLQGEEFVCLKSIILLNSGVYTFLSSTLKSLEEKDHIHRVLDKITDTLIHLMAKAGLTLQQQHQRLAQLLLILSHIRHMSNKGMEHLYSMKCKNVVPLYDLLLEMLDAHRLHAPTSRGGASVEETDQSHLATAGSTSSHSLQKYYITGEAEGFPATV
Method in brief: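 HEK293T cells stably expressing the human ER alpha ligand-binding domain (aa 310-547) as a homodimer PCA were dosed for 24 hours. Fluorescence intensity was read by laser scanning cytometry, and gain of signal was fitted relative to DMSO vehicle.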

[2] = biological target: Estrogen receptor (Homo sapiens) + Estrogen receptor beta (Homo sapiens) (UniProt P03372+Q92731); experiment: OT_ER_ERaERb_0480: Odyssey Thera (OT) 8-hour HEK293T Protein-Complementation Assay for Estrogen Receptor-alpha/-beta Heterodimer (AID 2283352)
Sequence of Estrogen receptor (Homo sapiens) + Estrogen receptor beta (Homo sapiens) (P03372 whole entry, looked up, the tested form may be a part): as above
Sequence of Estrogen receptor (Homo sapiens) + Estrogen receptor beta (Homo sapiens) (Q92731 whole entry, looked up, the tested form may be a part): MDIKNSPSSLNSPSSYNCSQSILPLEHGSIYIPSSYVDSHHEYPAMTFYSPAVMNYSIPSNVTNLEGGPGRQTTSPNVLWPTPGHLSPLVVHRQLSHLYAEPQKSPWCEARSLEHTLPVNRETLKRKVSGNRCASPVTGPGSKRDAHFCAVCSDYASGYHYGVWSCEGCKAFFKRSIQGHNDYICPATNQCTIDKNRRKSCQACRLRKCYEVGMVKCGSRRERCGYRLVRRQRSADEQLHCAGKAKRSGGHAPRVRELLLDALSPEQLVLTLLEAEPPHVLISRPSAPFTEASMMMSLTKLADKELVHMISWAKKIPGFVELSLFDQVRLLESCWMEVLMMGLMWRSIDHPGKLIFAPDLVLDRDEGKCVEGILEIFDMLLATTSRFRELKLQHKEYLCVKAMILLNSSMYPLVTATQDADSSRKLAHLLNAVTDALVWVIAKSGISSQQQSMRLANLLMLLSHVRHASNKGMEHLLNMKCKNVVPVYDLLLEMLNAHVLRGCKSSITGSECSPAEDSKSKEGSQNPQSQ
Method in brief: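 Human HEK293T cells were treated for 8 hours and receptor heterodimerisation was detected through reconstitution of a fluorescent reporter split between ER-alpha and ER-beta ligand-binding domains. Activity was analysed as gain of signal against DMSO.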

[3] = biological target: Estrogen receptor beta (Homo sapiens) (UniProt Q92731); experiment: OT_ER_ERbERb_0480: Odyssey Thera (OT) 8-hour HEK293T Protein-Complementation Assay for Estrogen Receptor-beta/-beta Homodimer (AID 2283357);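 further: active means signal gain over DMSO baseline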
Sequence of Estrogen receptor beta (Homo sapiens) (Q92731 whole entry, looked up, the tested form may be a part): as above
Method in brief: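 Fluorescence intensity, nuclear for agonists and nuclear plus cytoplasmic for antagonists, was quantified by laser scanning cytometry versus vehicle after 8 h treatment. The cells were HEK293T stably carrying ER beta LBD fragment-complementation partners.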

Measured: outcome

CC(=O)c1ccc(O)cc1
inactive: all assays above
